SF-1 inh: SF-1 (human) inhibition. 0.55% of 65,000 active. CHO-K1 Gal4-SF-1 LBD luciferase reporter. inhibition, % at 10 µM;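 active = inhibition above the mean inhibition of all tested compounds plus 3 SD, cut at about 48% in these data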;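 also: 0% = SF-1 transfected cells with DMSO and 100% = mock-transfected cells lacking SF-1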
Target sequence (Q13285 whole entry, looked up, the tested form may be a part): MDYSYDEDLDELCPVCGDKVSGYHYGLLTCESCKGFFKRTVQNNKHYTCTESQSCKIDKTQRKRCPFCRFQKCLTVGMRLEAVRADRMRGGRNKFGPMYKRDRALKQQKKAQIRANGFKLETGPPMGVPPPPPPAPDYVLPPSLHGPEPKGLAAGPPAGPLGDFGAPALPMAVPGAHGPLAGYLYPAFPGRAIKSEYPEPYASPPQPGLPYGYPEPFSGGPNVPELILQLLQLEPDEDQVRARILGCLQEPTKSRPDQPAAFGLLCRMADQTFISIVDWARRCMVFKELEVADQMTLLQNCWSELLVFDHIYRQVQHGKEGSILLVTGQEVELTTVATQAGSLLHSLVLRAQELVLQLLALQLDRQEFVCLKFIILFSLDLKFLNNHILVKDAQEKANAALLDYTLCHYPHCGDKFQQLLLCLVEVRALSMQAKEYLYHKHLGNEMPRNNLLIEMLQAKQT
* marks the source's active call; other numbers are inactive results. The sample as a whole holds a higher share of hits than the screen did.

SMILES	SF-1 inh
O=C(Nc1ccc(F)c(F)c1)c1ccc(F)c(S(=O)(=O)N2CCOCC2)c1	7.1
CCOc1ccc2nc(N3CCCCCC3)sc2c1	-58.3
CSc1nc(C)cc(OCNC(=O)c2cccs2)n1	-4.1
COc1ccc(C(=O)Nc2nnc(C(F)(F)F)s2)cc1	-57.3
O=C(Cn1cnc2ccccc21)NCCCN1CCOCC1	-24.0
COc1ccc(S(=O)(=O)N(Cc2ccccc2)Cc2nc3ccccc3c(=O)[nH]2)cc1	12.5
CN=c1scc(C)n1/N=C/c1ccc(O)cc1	25.0
C=CCn1c(C)cc(C(=O)CSc2nnc(Cc3ccccc3)o2)c1C	-13.5
Cc1ccc2[nH]c(C(=O)O)c(NC(=O)CN3CCN(c4cccc(C)c4C)CC3)c2c1	-4.6
COCCNc1nc2c(c(=O)n(C)c(=O)n2C)n1Cc1cccc(C)c1	-2.2
Cc1cc(=O)[nH]c(N2CCCC2)n1	5.4
COc1cc(OC)cc(-c2cc3nc(C)c(CCC(=O)O)c(C)n3n2)c1	79.4*
O=C(NCc1ccccc1)c1noc2c1CCCCC2	-52.5
O=C(CNS(=O)(=O)c1ccc(Br)s1)Nc1ccc2c(c1)OCCO2	-27.3
O=C(Nc1ccc(F)cc1F)c1noc2c1CCC2	-27.7
O=C(NCCCn1ccnc1)C1c2ccccc2Oc2ccccc21	4.9
O=C(CSc1nc2cc(Cl)ccc2o1)c1cccs1	-18.5
CC(C)(C)c1ccc(-c2conc2N)cc1	-51.6
COc1ccc2nc(NC(=O)c3ccc(-n4nc(C)cc4C)cc3)sc2c1	15.0
CC(=O)c1ccc(N2CCN(c3ccc(C(F)(F)F)cn3)CC2)cc1	57.8*
COc1ccc2cc(CCNC(=O)C3CC3)c(=O)[nH]c2c1	-4.6
COc1ccc(-c2nc(-c3ccncc3)no2)cc1OC	-73.8
CCN(CC)CCNC(=O)C1c2cc(OC)c(OC)cc2C(=O)N2CCc3ccccc3C12 (configuration not stated)	-15.2
COc1ccc(S(=O)(=O)N2CCCC2C(=O)Nc2ccc(O)cc2)cc1 (configuration not stated)	0.9
CCn1c(CNC(=O)c2ccc3c(c2)OCO3)nnc1SCC(=O)Nc1cc(C)ccc1OC	3.9
SMILES	SF-1 inh
CCN(CC)S(=O)(=O)c1ccc(NC(=O)c2ccccn2)cc1	-55.0
Cc1cc(C)cc(-n2cc3c(=O)n(C)c(=O)n(C)c3c2)c1	-0.7
CN(C)c1nc(Oc2ccc(N)cc2)nc(N(C)C)n1	-19.0
Fc1ccc(-c2nnc(-c3ccc(Cl)cc3Cl)o2)cc1	23.7
COc1ccccc1N(Cc1cc2cccc(C)c2[nH]c1=O)C(=O)C(C)C	2.2
COc1ccc(C(CC(=O)Nc2nccs2)n2cccc2)cc1 (configuration not stated)	-54.9
O=C(CCN1C(=O)c2ccccc2C1=O)OCn1nnc2ccccc2c1=O	3.6
CC1(C)CC(OC(=O)c2ccco2)CC(C)(C)N1O	9.0
COc1ccc(NC(=O)c2cc3ccccc3o2)cc1	-54.4
CCCCn1c2c(c(=O)n(C)c1=O)C(c1ccc(OC)cc1)N1CCCCCC1=N2 (configuration not stated)	49.2*
COc1cc(CC(NC(C)=O)C(=O)NC2CCN(c3nc(C)cc(C)c3C#N)CC2)cc(OC)c1 (configuration not stated)	71.4*
COCCCNC(=O)CCN1C(=O)COc2ccccc21	8.9
CCOC(=O)Cn1c(=O)oc2cc(S(=O)(=O)NCc3cccs3)ccc21	9.1
COc1cc(SC)ccc1C(=O)Nc1ccccc1C#N	-59.6
CCCNC(=O)c1cc(-c2ccc(Br)cc2)on1	-57.8
COc1ccc(-n2c(Cc3cccn3C)nnc2SCC(=O)Nc2cccc(OC)c2)cc1	-10.3
CS(=O)(=O)c1nc(-c2cccs2)cc(C(F)(F)F)n1	70.3*
Cc1cccc(-n2ncc3c(NCCCO)ncnc32)c1	-67.4
CCCCN(CCCC)S(=O)(=O)c1ccc(C(=O)Nc2nnc(CSC)o2)cc1	55.2*
Cc1cccc(-n2ncc3c(N(C)Cc4ccccc4)ncnc32)c1	-64.4
CCN(CC)c1ccc(-c2nn3c(-c4cccnc4)nnc3s2)cc1	6.6
COC(=O)c1ccc(C(=O)OC)c(NS(C)(=O)=O)c1	9.0
CCOc1ccccc1-c1nc(-c2ccc(C)nc2OC)no1	-57.7
Cc1noc(C(=O)Nc2ccc3c(c2)OCO3)c1Cl	-60.6
CCC(=O)Nc1ccc(N2CCN(C(=O)c3ccccc3C)CC2)cc1	4.1
SMILES	SF-1 inh
Cc1nc(N2CCN(c3ccccc3)CC2)[nH]c(=O)c1Cc1cccc2ccccc12	52.0*
COc1cc(NS(=O)(=O)c2ccc(C)cc2C)cc(OC)c1OC	61.5*
Cc1cc2ncc(-c3ccc(Cl)cc3)c(N)n2n1	-55.4
Cc1ccc(C(=O)Nc2nc3ccccc3c(=O)s2)cc1	-23.3
CCOC(=O)CSC(CC)C(=O)Nc1nnc(C(C)C)s1 (configuration not stated)	-18.3
Cc1cc(NC(=O)CCCS(=O)(=O)c2nc(-c3cccs3)cc(C(F)(F)F)n2)no1	48.4*
CCOC(=O)c1sc(NC(=O)C2CC2)nc1C	-7.9
NC(=O)c1cc(Cl)cn(-c2ccccc2)c1=O	24.0
Cn1c(SC2=CS(=O)(=O)c3ccccc32)nc2ccccc21	67.9*
COc1ccc(-c2noc(-c3ccco3)n2)cc1OC	-50.5
CCCCS(=O)(=O)/C=C\C=C/S(=O)(=O)CCCC	95.8*
COC(=O)c1ccc(Oc2cc(C)nc(-n3nc(C)cc3C)n2)cc1	51.1*
COc1nc(Nc2nc3ccccc3c(=O)[nH]2)nc2ccc(C)cc12	76.3*
O=S(=O)(NCc1ccncc1)c1ccc(Br)s1	82.9*
CCOc1ccc(-c2cc(CCCC(=O)NCCCOC)no2)cc1	57.9*
O=C(c1ccncc1)N1C2C=CC(C2)C1(C(F)(F)F)C(F)(F)F (configuration not stated)	-12.2
C=CCn1c(C)cc(C(=O)CSc2nnc(NCc3ccccc3)s2)c1C	-59.0
Clc1ccc(-c2nnc(NC3=NCCCCC3)o2)cc1	57.6*
CC1(C)COCN1S(=O)(=O)c1ccc(C(=O)Nc2nnc(-c3ccc(Cl)s3)o2)cc1	64.9*
O=C(Nc1nc2ccccc2[nH]1)c1ccccc1F	83.6*
O=C(O)c1cc2nc(-c3ccccc3)cc(C(F)(F)F)n2n1	7.2
CCOC(=O)c1cnc(-n2nc(C)cc2C)nc1NC1CCCCC1	86.9*
COc1ccc(C)cc1Cn1c(S(C)(=O)=O)nc2ccccc21	2.7
Cn1c(C(C#N)C(=O)c2ccco2)nc2ccccc21 (configuration not stated)	-59.4
c1ccc(-c2csc(Nc3cccnc3)n2)nc1	-56.6
SMILES	SF-1 inh
O=C(C(Cc1ccccc1)N1C(=O)C2C3C=CC(C3)C2C1=O)N1CCCCC1 (configuration not stated)	0.7
CC1(C)C2CCC1(C)C(OC(=O)CSc1nc(N)cc(=O)[nH]1)C2 (configuration not stated)	-9.7
COC(=O)c1ccc(CSc2nc(C)nc3sc(C)c(C)c23)o1	16.0
O=C(CCC1CCCC1)N1CCN(C(=O)COc2ccccc2)CC1	-2.8
CC(C)CCNC(=O)NC(=O)COc1ccccc1C#N	-8.4
O=C(NCCN1CCN(c2ccccc2F)CC1)C1CC(=O)N(C2CCCC2)C1 (configuration not stated)	5.2
O=C(NC1(C(=O)NC2CCCCC2)CCCCC1)c1ccc2c(c1)OCO2	-11.3
CCOC(=O)c1cnc(-n2nc(C)cc2C)nc1Nc1ccc2c(c1)OCO2	5.9
COc1cccc(-n2nnnc2SCC(=O)Nc2cccc(C)n2)c1	1.2
